Assay outcomes as filed in PubChem BioAssay.
Hedgehog inh = Sonic Hedgehog pathway inhibition | Shh-LIGHT2 Gli-luciferase reporter, 30 h | inhibition, % (test concentration not listed) | 22,000 tested, 2.1% active | AID 2313;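 active = mean inhibition across valid replicates above about 65%, limit read from the data; inconclusive = mean under the limit, yet half or more replicates past it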;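 note: pathway switched on by Shh-conditioned medium diluted 1 in 25 in low serum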
MITF inhib = blocks MITF activity | TRPM1 promoter luciferase, luminescence, 24 h | inhibition, % (no concentration beside the values) | 37,000 tested, 0.28% active; in the data active = inhibition above about 85%; inconclusive = no clear call, values can overlap the other calls; inactive = below about 68%;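 note: human melanocyte line stably carrying TRPM1 promoter luciferase reporter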
NOMO-1 viab = STK33 inhibitor candidate reducing NOMO-1 cell viability; AID 2330; inhibition, % (concentration not given with the values); 37,000 tested, 7.5% active; NOMO-1 AML viability, CellTiter-Glo luminescence, 72 h; in the data active = inhibition above about 80%; inconclusive = no clear call, values can overlap the other calls
PD-1 reverse act = reversal of PD-1 mediated T-cell inhibition. primary human CD4 T cells, PD-L1 beads, CellTiter-Glo 96 h. activation, % (concentration not given with the values). 29,000 tested, under 10 active; call rule not given here;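 note: 0% = median vehicle wells and 100% = positive control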
An asterisk follows results filed as active; ? = inconclusive; · = no result given; ! = not confirmed by another sample. Most compounds without a hit are left out; they make up all but 8.1% or so of the library.

SMILES | Hedgehog inh | MITF inhib | NOMO-1 viab | PD-1 reverse act
O=c1c(C(F)(F)F)cccn1CCc1nc(-c2ccccc2)cs1 | -36 | 6 | 8 | 2
C[C@@H]1CN([C@H](C)CO)C(=O)c2cc(NC(=O)Nc3ccc(F)cc3)ccc2O[C@@H]1CN(C)Cc1ccc(-c2ccccc2)cc1 | -106 | 25 | 92* | ·
O=C(CC1(O)C(=O)N(Cc2ccccc2)c2ccc(Cl)cc21)c1ccncc1 (centres undefined) | · | 16 | 117* | -5
C[C@@H]1CN([C@H](C)CO)C(=O)Cc2cc(N(C)C)ccc2O[C@@H]1CN(C)S(=O)(=O)c1cccs1 | 69* | 6 | 8 | ·
CC(C)Cc1cc(-c2cccc(Br)c2)c(C#N)c(N)n1 | 26 | 6 | 33 | -1
Cc1cc2ncc(C(=O)/C=C/N(C)C)c(C)n2n1 | -1 | -20 | 10 | 0
CC[n+]1c(C=C2C=C(C)CC(C)C2)sc2ccccc21 (centres undefined) | 22 | 44 | 126* | -1
CC(=O)c1c(C)oc(NC(=O)Cn2cnc3ccccc3c2=O)c1C#N | · | -21 | 28 | ·
COC(=O)c1ccccc1NC(=O)Cn1nc([N+](=O)[O-])c(Br)c1C | · | -1 | -2 | -1
COc1ccccc1C(=O)Nc1sc2c(c1C(=O)NCc1ccco1)CCCC2 | · | -6 | 91* | 2
COCCNC(=S)Nc1nc(OC)cc(OC)n1 | · | -11 | 15 | 0
C[C@@H]1CN([C@H](C)CO)C(=O)c2cc(NS(=O)(=O)c3ccc(Cl)cc3)ccc2O[C@@H]1CN(C)Cc1ccc(-c2ccccc2)cc1 | · | 26 | 109* | -1
C[C@@H]1CN([C@@H](C)CO)C(=O)c2cc(NC(=O)Nc3ccc(C(F)(F)F)cc3)ccc2O[C@@H]1CN(C)S(=O)(=O)c1ccccc1 | ? | 80 | 90* | -1
Cc1cc(C)c(NC(=O)CSc2nncc3ccccc23)c([N+](=O)[O-])c1 | · | -4 | 5 | -3
NC(=Nc1ccccc1)NC(=O)c1nc(Cl)c(N)nc1N | 13 | -84 | 119* | ·
NNC(=O)c1cccc(C(F)(F)F)n1 | -37 | 3 | 29 | 1
COc1ccccc1Cn1c(NCC(C)O)nc2c1c(=O)n(C)c(=O)n2C (centres undefined) | · | -3 | -9 | ·
CC(C)NS(=O)(=O)c1ccc(OCC(=O)O)cc1 | · | -5 | -5 | 2
C[C@@H]1CN([C@H](C)CO)C(=O)c2cccc(NS(=O)(=O)c3ccccc3)c2O[C@H]1CN(C)Cc1ccc(C(=O)Nc2ccccc2N)cc1 | · | -20 | 58 | 1
Cc1nc(CSc2nc3sc(C)c(C)c3c(=O)n2-c2ccccc2)cs1 | · | -3 | 5 | 1
C[C@H]1CN([C@@H](C)CO)C(=O)c2cc(NC(=O)Nc3ccc(C(F)(F)F)cc3)ccc2O[C@@H]1CN(C)Cc1ccc(Cl)c(Cl)c1 | · | 18 | 117* | -6
C[C@@H]1CN([C@@H](C)CO)C(=O)c2cc(NC(=O)NC3CCCCC3)ccc2O[C@@H]1CN(C)Cc1ccc(C(=O)Nc2ccccc2N)cc1 | · | 6 | 107* | -3
CN(C)C(=O)C(CCN1CCC(O)(c2ccc(Cl)cc2)CC1)(c1ccccc1)c1ccccc1 | 58 | -6 | 138*! | 1
CC(=O)Nc1nc(C23CC4CC(CC(C4)C2)C3)cs1 | · | -19 | 4 | 0
CC1(C)Cc2nc(-c3ccccc3)nc(SCC(=O)Nc3ccc(Br)cc3)c2CO1 | · | 1 | 101* | -13
SMILES | Hedgehog inh | MITF inhib | NOMO-1 viab | PD-1 reverse act
C[C@H](CO)N1C[C@H](C)[C@H](CN(C)Cc2ccc(C(F)(F)F)cc2)Oc2c(NC(=O)Nc3ccc(F)cc3)cccc2C1=O | -86 | 29 | 69 | -2
C[C@@H]1CN([C@H](C)CO)C(=O)c2cccc(NC(=O)Nc3ccc4c(c3)OCO4)c2O[C@@H]1CN(C)Cc1ccncc1 | 7 | -4 | -12 | 3
Cc1ccc2ccc(C(Nc3ccccn3)c3cccc([N+](=O)[O-])c3)c(O)c2n1 (centres undefined) | · | 52 | 112* | -13
C[C@@H]1CN([C@H](C)CO)C(=O)Cc2cc(NS(C)(=O)=O)ccc2O[C@@H]1CN(C)Cc1ccc(Cl)c(Cl)c1 | 47 | -5 | 23 | -2
C[C@H]1CN([C@@H](C)CO)C(=O)Cc2cc(NC(=O)Nc3ccccc3)ccc2O[C@H]1CN(C)Cc1ccc(Cl)c(Cl)c1 | -21 | -3 | 104* | -2
CC(C)(C)c1cc(/C=C(\C#N)C(N)=S)cc(C(C)(C)C)c1O | 106* | 91* | 118* | ·
CN1CCCC(CC2c3ccccc3Sc3ccccc32)C1 (centres undefined) | 39 | -6 | 50 | ·
C[C@@H]1CN([C@H](C)CO)C(=O)Cc2cc(NS(=O)(=O)c3cccs3)ccc2O[C@@H]1CN(C)Cc1ccc(C(=O)Nc2ccccc2N)cc1 | · | 7 | 116* | 0
C[C@@H]1CN([C@H](C)CO)C(=O)c2cc(NC(=O)Nc3ccccc3)ccc2O[C@H]1CN(C)Cc1ccc(-c2ccccc2)cc1 | · | 6 | 116* | -12
COc1cc(S(=O)(=O)n2nnc3ccccc32)c(OC)cc1Cl | · | 43 | 30 | -1
CCN(CC(=O)Nc1ccc(OC)c(Cl)c1)S(=O)(=O)c1ccc2ccccc2c1 | · | 44 | 30 | ·
OCC1=CC[C@@H]2C=CO[C@@H](O[C@@H]3O[C@H](CO)[C@@H](O)[C@H](O)[C@H]3O)[C@H]12 | -20 | · | · | ·
CCC(Sc1n[nH]c(N)n1)C(=O)Nc1ccc(C)cc1C (centres undefined) | · | 3 | 12 | ·
C[C@@H]1CCCCO[C@@H](CN(C)Cc2ccc(C(F)(F)F)cc2)[C@@H](C)CN([C@H](C)CO)C(=O)c2cc(NS(=O)(=O)c3ccc(F)cc3)ccc2O1 | 0 | 21 | 110* | -8
O=C(NC(C(=O)O)C12CC3CC(CC(C3)C1)C2)c1ccc(F)cc1 (centres undefined) | · | 0 | -8 | 0
Cc1cc(OCC(=O)Nc2ccc(O)c(-c3nc4ccccc4o3)c2)ccc1Cl | · | 42 | 107* | -7
C[C@H]1CN([C@@H](C)CO)C(=O)c2cc(NC(=O)Nc3ccc(F)cc3)ccc2O[C@@H]1CN(C)Cc1ccc(C(F)(F)F)cc1 | -8 | 4 | 14 | 1
CCOc1ccc(C2(C)CC(C)(C)Nc3ccccc32)cc1 (centres undefined) | 1 | 5 | 114* | 1
Nc1nc(Cl)nc2c1ncn2C1C[C@@H](O)C(CO)O1 (some centres undefined) | 72* | 49 | 98* | -24
O=C(CSc1ncn[nH]1)c1c[nH]c2ccccc12 | · | -34 | 19 | ·
